Screens deposited in PubChem by several laboratories.
Compounds with a hit are over-represented: about 4% of the library has one in this group of screens.
Beta apoptosis: blocks beta cell apoptosis. actives 0.8% (n = 300,000). INS-1E cytokine-induced death, ATP luminescence, 48 h; percent of positive-control rescue, neutral wells zero. protection from apoptosis, % (test concentration not listed);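 active = Every replicate reaches about 75%, or at least half do and their mean reaches it too, limit read from the data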;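 also: higher means more ATP so stronger rescue from cytokine killing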
Mdm2-MdmX inh: disrupts the human Mdm2-MdmX interaction; actives 3% (n = 330,000); SaOS-2 split-luciferase Mdm2/MdmX complementation, luminescence; AID 485346; O15151+Q00987; inhibition, % at 8 µM;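 active = inhibition of at least 50% at 8 µM in the primary screen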
CSC inhib: blocks cancer stem cells. AID 2717. inhibition, % at 7.5 µM. actives 1.1% (n = 300,000). cancer stem cell-like cells viability, luminescence; in the data active = inhibition above about 75%; tested in HMLE shEcad cells
Gli-Sufu antag: blocks Gli-Sufu signaling in a luciferase reporter; Sufu-KO-LIGHT fibroblasts, Gli luciferase reporter luminescence; inhibition, % at 5 µM; actives 0.74% (n = 340,000);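 active = inhibition above about 55%, limit read from the data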
PAX8 reporter: inhibitors of PAX8 transcriptional activity in RMG-I cells; RMG-I TPO-luciferase reporter, SteadyGlo, 24 h; inhibition, % at 12.6 µM; actives 1.2% (n = 360,000); AID 652154;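 active = mean replicate inhibition at least 60% with every replicate also reaching 60%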;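 also: luciferase light reporting Pax8 driven TPO promoter activity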
Shn3 inh set2: inhibitors of Schnurri-3 3'UTR reporter in osteoblasts; Clone20 osteoblast Shn3 3'UTR firefly luciferase, 24 h; inhibition, % at 12.5 µM; actives 0.52% (n = 360,000); AID 588674;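 active = mean inhibition of at least 75% with every replicate also reaching 75%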
Mdm2-MdmX conf: confirmation of human Mdm2/MdmX interaction inhibitors; inhibition, % at 8 µM; actives 55% (n = 10,000); shares compounds with Mdm2-MdmX inh; AID 489028; Mdm2-MdmX binding, luminescent assay; in the data active = inhibition above about 40%
Full FLuc ctr: full-length luciferase inhibition in Mdm2/MdmX counter-screen | shares compounds with Mdm2-MdmX inh | SaOS-2 full-length luciferase counterscreen, luminescence | inhibition, % at 8 µM | actives 77% (n = 6,200) | AID 504607;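 active = mean inhibition at 8 µM reaching about 37%, which flags the compound as non-specific, limit read from the data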;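 also: p53-null SaOS-2 cells with luciferase driven by a doxycycline-inducible promoter; compound on cells about two nights before reading with doxycycline added after day one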
Each line names hits and unclear results; the compound was inactive in the other large screens (follow-up assays come after a bar, where shown).

O=C(CCl)Nc1cn(-c2ccccc2)nc1-c1ccccc1	Mdm2-MdmX inh 75 | Mdm2-MdmX conf inactive | Full FLuc ctr inactive
COc1ccccc1CNC(=O)C[C@@H]1C[C@H]2c3cc(NC(=O)CC4CC4)ccc3O[C@H]2[C@@H](CO)O1	none (no result: Beta apoptosis, Mdm2-MdmX inh, CSC inhib, Gli-Sufu antag, Shn3 inh set2)
O=C(C[C@@H]1C[C@H]2c3cc(NC(=O)c4ccc5c(c4)OCO5)ccc3O[C@H]2[C@H](CO)O1)NCc1cc(F)ccc1F	none (no result: Beta apoptosis, Mdm2-MdmX inh, CSC inhib, Gli-Sufu antag, Shn3 inh set2)
Cc1cc(C)c2cc(CN(CCCN(C)C)C(=S)NCc3ccccc3)c(=O)[nH]c2c1	Mdm2-MdmX inh 53 | Mdm2-MdmX conf inactive
O=C(Cn1nc(-c2ccccc2)ccc1=O)Nc1ccc(NC(=O)c2ccccn2)cc1	Mdm2-MdmX inh 83 | Mdm2-MdmX conf inactive
O=C(CSc1nc2c(sc3ccccc32)c(=O)n1CCCN1CCCC1)NCc1ccccc1	Mdm2-MdmX inh 54 (no result: Beta apoptosis, CSC inhib) | Mdm2-MdmX conf inactive
COc1ccc2[nH]c(=O)c(CN(CC3CCCO3)C(=S)Nc3ccccc3)cc2c1 (stereo unspecified)	none
CCCc1nc2oc3c(NCCCN(C)C)ncnc3c2c2c1CCCC2	Mdm2-MdmX inh 100 | Mdm2-MdmX conf 85 | Full FLuc ctr 52
COc1cc(OC)c(C(=O)O/N=C(\N)c2ccccc2)cc1OC	Mdm2-MdmX inh 57 | Mdm2-MdmX conf inactive
C=CCn1c(C)c(/C=C/c2cc[n+](C)cc2)c2ccccc21	Beta apoptosis 97, Mdm2-MdmX inh 64 | Mdm2-MdmX conf 41 | Full FLuc ctr 69
COc1cccc(S(=O)(=O)N(C)C[C@H]2OCc3ccccc3-c3ccccc3C(=O)N([C@@H](C)CO)C[C@H]2C)c1	none (no result: Beta apoptosis, Mdm2-MdmX inh, CSC inhib, Gli-Sufu antag, Shn3 inh set2)
CCN1CCCC1CN(Cc1cc2ccc(C)cc2[nH]c1=O)C(=S)Nc1ccc(F)cc1 (stereo unspecified)	Mdm2-MdmX inh 60 | Mdm2-MdmX conf inactive | Full FLuc ctr 63
Cc1cc(Oc2ncccc2[N+](=O)[O-])c2cc(Cl)ccc2n1	Mdm2-MdmX inh 56 | Mdm2-MdmX conf inactive
CC(=O)Nc1ccc(S(=O)(=O)NCCC(=O)OCc2csc(CC(=O)Nc3ccccc3C)n2)cc1	Mdm2-MdmX inh 51 (no result: Beta apoptosis) | Mdm2-MdmX conf inactive
O=C(COC(=O)c1c2c(nc3ccccc13)/C(=C\c1cccs1)CCC2)Nc1ccccc1	Mdm2-MdmX inh 52, CSC inhib 101, PAX8 reporter 86 | Mdm2-MdmX conf inactive
O=C(COc1ccc2c3c(c(=O)oc2c1)CCCC3)NCCN1CCOCC1	none (no result: Beta apoptosis, PAX8 reporter)
Cc1cccc(N2CCN(Cc3cn(C)nc3-c3ccccc3F)CC2)n1	Mdm2-MdmX inh 55 | Mdm2-MdmX conf 70 | Full FLuc ctr 49
CCCCn1c(-c2nonc2N)nc2ccccc21	Mdm2-MdmX inh 61 (no result: PAX8 reporter) | Mdm2-MdmX conf 45 | Full FLuc ctr 50
O=C(NC[C@H]1[C@@H](c2ccccc2)[C@@H](CO)N1CC1CCCC1)c1cccnc1	none (no result: Beta apoptosis, Mdm2-MdmX inh, CSC inhib, Gli-Sufu antag, Shn3 inh set2)
CCN1CCN(CCCCSc2ccccc2)CC1	none (no result: Gli-Sufu antag, PAX8 reporter, Shn3 inh set2)
COc1ccc(-n2nc(C(=O)Nc3ccc(OC)c(OC)c3)c3c4ccccc4n(C)c3c2=O)cc1	Mdm2-MdmX inh 76 | Mdm2-MdmX conf inactive
CCN(CC)CCNC(=O)c1c(C)n(-c2ccccc2)c2cc(Br)c(OC)cc12	Mdm2-MdmX inh 80.7 | Mdm2-MdmX conf inactive | Full FLuc ctr 37.9
Cc1nn(-c2ccccc2)c2c1C(c1ccc(O)c(O)c1)N1C(=N2)C(Nc2ccccc2)=Nc2ccccc21 (stereo unspecified)	Mdm2-MdmX inh 83, CSC inhib 90 (no result: PAX8 reporter) | Mdm2-MdmX conf 45 | Full FLuc ctr 40
CCn1c(COc2ccc(Cl)cc2)nnc1SCC(=O)Nc1ccc2c(c1)OCO2	none (no result: PAX8 reporter)
O=C(NCC[C@@H]1CC[C@@H](NC(=O)Nc2cc(F)ccc2F)[C@@H](CO)O1)Nc1ccc(Cl)cc1	none (no result: Beta apoptosis, Mdm2-MdmX inh, CSC inhib, Gli-Sufu antag, Shn3 inh set2)
CCCCCC(=O)N/N=C(\C)c1ccccn1	Mdm2-MdmX inh 61 (no result: PAX8 reporter) | Mdm2-MdmX conf inactive
CO[C@H]1CN(C)C(=O)c2cc(NC(C)=O)ccc2OC[C@@H](C)N(CC2CC2)C[C@@H]1C	none (no result: Beta apoptosis, Mdm2-MdmX inh, CSC inhib, Gli-Sufu antag, Shn3 inh set2)
CCC(=O)Nc1nc(C)c(-c2csc(Nc3cccc(O)c3)n2)s1	Mdm2-MdmX inh 73, CSC inhib 77 | Mdm2-MdmX conf inactive
COc1cccc(-c2nnc(SC(C(=O)c3c[nH]c4ccccc34)c3ccccc3)n2C)c1 (stereo unspecified)	Mdm2-MdmX inh 55.7 | Mdm2-MdmX conf inactive
CCC(=O)N1C[C@H]2[C@@H](c3ccccc31)[C@@H](CO)N2C(=O)Nc1ccccc1F	none (no result: Beta apoptosis, Mdm2-MdmX inh, CSC inhib, Gli-Sufu antag, Shn3 inh set2)
CC1(C)CC(NC(=O)c2ccc(Cl)c(S(=O)(=O)N(Cc3ccccc3)c3ccccc3)c2)CC(C)(C)N1	Mdm2-MdmX inh 99 (no result: Beta apoptosis) | Mdm2-MdmX conf 93 | Full FLuc ctr 48
Cc1cc(-c2onc(C)c2C(=O)N/N=C/c2ccccc2)no1	none
CCOc1ccc(NS(=O)(=O)c2ccc(C(=O)N3CCN(c4ncccn4)CC3)cc2)cc1	none
O=C(Cn1nc(CNc2ccc(Cl)cc2)[n+]2c1CCCCC2)c1ccccc1	none
CC(C)CC(NC(=O)OC(C)(C)C)c1cn([C@@H](CCCCNC(=O)OC(C)(C)C)C(=O)N2CCN(C(=O)OC(C)(C)C)CC2)nn1 (stereo partly specified)	none
N#C/C(=C(\O)Cc1ccccc1)c1nc2ccccc2[nH]1	Mdm2-MdmX inh 54.8, Shn3 inh set2 89.6 (no result: PAX8 reporter) | Mdm2-MdmX conf inactive
CO[C@H]1CN(C)C(=O)c2cc(NS(=O)(=O)c3cccc(F)c3)ccc2OC[C@H](C)NC[C@H]1C	none (no result: Beta apoptosis, Mdm2-MdmX inh, CSC inhib, Gli-Sufu antag, Shn3 inh set2)
COc1ccc(C(=O)NC(=C(Cl)Cl)S(=O)(=O)c2ccc(C)cc2)cc1	none (no result: Mdm2-MdmX inh)
CO[C@@H]1CN(C)C(=O)c2cc(NC(=O)CC(F)(F)F)ccc2OC[C@@H](C)N(C(C)=O)C[C@@H]1C	none (no result: Beta apoptosis, Mdm2-MdmX inh, CSC inhib, Gli-Sufu antag, Shn3 inh set2)
Nc1nonc1-c1nc2ccccc2n1CC(=O)Nc1ccccc1	Mdm2-MdmX inh 78 | Mdm2-MdmX conf 69 | Full FLuc ctr inactive
C[C@@H]1CCCCO[C@H](CN(C)C(=O)C2CCCCC2)[C@@H](C)CN([C@H](C)CO)C(=O)c2cc(NS(=O)(=O)c3ccc(Cl)cc3)ccc2O1	none (no result: Beta apoptosis, Mdm2-MdmX inh, CSC inhib, Gli-Sufu antag, Shn3 inh set2)
C=CCNC(=O)c1ccccc1NS(=O)(=O)c1ccc(SC)cc1	none (no result: PAX8 reporter)
CC(=O)CSc1ccc(-c2nc3cc(C)c(C)cc3[nH]2)cn1	Mdm2-MdmX inh 67.8, PAX8 reporter 68.5 | Mdm2-MdmX conf 66.7 | Full FLuc ctr 66.3
